# Compound activity: PubChem BioAssay, National Center for Advancing Translational Sciences (NCATS)
# AmpC detergent: inhibitors of E. coli AmpC beta-lactamase with detergent. Potency, µM (top dose mostly 114 µM), actives largely listed as inhibitors. AmpC hydrolysis of nitrocefin, absorbance 480 nm, 0.01% Triton. AID 485294. 370,000 compounds, 0.041% hits. P00811; further: nearly all actives have a fitted effect of over 25% in size
# Target sequence (P00811 whole entry, looked up): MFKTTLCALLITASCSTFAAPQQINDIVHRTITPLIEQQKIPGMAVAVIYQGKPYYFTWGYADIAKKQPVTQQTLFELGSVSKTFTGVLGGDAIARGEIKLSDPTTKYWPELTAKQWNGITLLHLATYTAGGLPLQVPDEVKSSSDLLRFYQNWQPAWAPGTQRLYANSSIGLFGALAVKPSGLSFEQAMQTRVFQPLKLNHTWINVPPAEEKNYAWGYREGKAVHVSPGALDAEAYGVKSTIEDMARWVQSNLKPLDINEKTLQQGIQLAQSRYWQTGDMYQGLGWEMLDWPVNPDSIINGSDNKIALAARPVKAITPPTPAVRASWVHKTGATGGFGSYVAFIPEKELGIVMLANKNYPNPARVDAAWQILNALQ
#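 20 mM phosphate pH 7.0 + 0.01% (detergent screen) or 0.0001% Triton X-100; 5.3 nM AmpC reagent; cpd preinc 15 min RT; nitrocefin (800 uM stock) to start; A480 q20 s × 4 min; Activity was normalised to no-enzyme and no-compound control wells.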
# Vaccinia Venus: inhibitors of vaccinia virus (Venus reporter); Vaccinia virus Venus reporter expression, fluorescence; Potency, µM (titrated, usually from 36.5 µM), hits mostly inhibitors; 330,000 compounds, 0.46% hits; calls by dose curve; tested in A549 cells; further: nearly all actives have a fitted effect of over 30% in size
# AmpC no deterg: AmpC beta-lactamase inhibition without detergent; 330,000 compounds, 0.52% hits; AmpC nitrocefin hydrolysis, absorbance 480 nm, 0.0001% Triton; AID 485341; Potency, µM (top dose mostly 57.1 µM), actives largely listed as inhibitors; further: nearly all actives have a fitted effect of over 20% in size
#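 20 mM phosphate pH 7.0 + 0.01% (detergent screen) or 0.0001% Triton X-100; 5.3 nM AmpC reagent; cpd preinc 15 min RT; nitrocefin (800 uM stock) to start; A480 q20 s × 4 min; Activity was normalised to no-enzyme and no-compound control wells.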
# AMA1 RON2 block: inhibitors of Plasmodium falciparum AMA1-RON2 interaction. AlphaScreen AMA1-biotinylated RON2 peptide binding. Potency, µM (titrated, usually from 58.2 µM), usual class: inhibitors. 360,000 compounds, 0.2% hits. AID 720542; further: nearly all actives have a fitted effect of over 45% in size
#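 AMA1 (3D7) with his tag at 25 nM final met compounds first, then biotinylated RON2 peptide at 25 nM; detection used donor plus acceptor beads, 10 µg/mL apiece, read by AlphaScreen after 30 min at room temperature.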
# Vaccinia mCherry: vaccinia inhibition (mCherry reporter); 310,000 compounds, 0.63% hits; Potency, µM (top dose mostly 36.5 µM), most hits filed as inhibitors; Vaccinia virus mCherry reporter infection, fluorescence; calls by dose curve; tested in A549 cells; further: nearly all actives have a fitted effect of over 35% in size
# SARS PLpro yeast-1: blocks SARS-CoV papain-like protease in a yeast assay | S. cerevisiae expressing SARS-CoV PLpro, growth rescue | Potency, µM (titrated, usually from 32.9 µM), usual class: activators | 330,000 compounds, 0.19% hits | AID 485353; calls by dose curve; further: nearly all actives have a fitted effect of over 55% in size
# SARS PLpro yeast-2: Rescues yeast growth by inhibiting SARS-CoV PLpro; AID 652038; calls only; 1,000 compounds, 19% hits; shares compounds with SARS PLpro yeast-1; yeast expressing SARS-CoV PLpro, growth phenotype rescue; call rule not given here
# A number is an active result; . = inactive; ? = inconclusive; / = not tested or not shown; + = active, no number. In the library only some 1.4% were active in any assay of this set; here they are far more common. Unless noted, the call rests on the fitted dose curve; in most records, active means well fitted curve in the direction sought with a large enough effect; inconclusive means small, poorly fitted or top-dose-only effect, or another doubt; inactive means no such curve, though single readings can be large; an effect the other way counts as inactive or inconclusive.
SMILES,AmpC detergent,Vaccinia Venus,AmpC no deterg,AMA1 RON2 block,Vaccinia mCherry,SARS PLpro yeast-1,SARS PLpro yeast-2
c1ccc2c(CCNCc3ccc4c(c3)OCO4)c[nH]c2c1,.,/,.,.,/,?,.
Cc1nnc2c3ccccc3c(-c3ccc(O)cc3)nn12,?,.,.,.,/,?,.
CCCCC(=O)NC(c1ccccc1)c1ccc2cccnc2c1O (stereo not drawn),.,?,.,.,1.58µM,4.47µM,.
CC1(C)Cc2nc3oc4c(=O)n(CC(=O)Nc5ccccc5)cnc4c3cc2CO1,?,.,.,.,.,.,/
Cc1ccc2c(C(=O)CNc3nc(C)c(C)s3)c(C)[nH]c2c1,/,.,/,/,.,/,/
CCC(=O)NC(c1ccccc1OC)c1ccc2cccnc2c1O (stereo not drawn),?,?,.,.,?,?,+
